Source: publication PMC4552634, “A New Set of Chemical Starting Points with Plasmodium falciparum Transmission-Blocking Potential for Antimalarial Drug Discovery” (PLoS ONE, 2015)
About 3,200 (25%) of roughly 13,000 compounds showed an effect of 50% or more. The list shows a part of the results.

What follows are molecules tested on P. falciparum stage V gametocytes. Conditions: 48 h, 5 µM; inhibitor.
Design: BacTiter-Glo ATP luminescence viability of purified stage V gametocytes in 384-well plates, per cent inhibition versus DMSO
CC(C)C1C(O)=C(c2ccc3ccccc3c2)C(=O)N1Cc1cccc(F)c1 (stereo not drawn) [TCMDC-141811] was tested, and the “% Inhibition” value was 28.08%.
In the case of CNc1ccc(CNCc2cccc(-c3ccc(-c4nc5ccccc5[nH]4)s3)c2)cc1.O=C(O)C(F)(F)F [TCMDC-132977], the “% Inhibition” value is reported as -37.37%.
For COc1ccccc1CCN(C)CCN1CCC(NC(=O)c2ccc(-c3ccc(C(F)(F)F)cc3)cc2)CC1 [TCMDC-138797], the “% Inhibition” value was 43.57%.
CCN1CCN(c2cc(C)c3cc(NC(=O)c4cncc(Br)c4)ccc3n2)CC1 [TCMDC-125571] was tested, and the “% Inhibition” value was -6.09%.
In the case of O=C(Nc1ccc(F)cc1F)NC1CCN(c2ccnc3cc(Cl)ccc23)C1 (stereo not drawn) [TCMDC-133658], the “% Inhibition” value is reported as -14.22%.
With Cc1nc(-c2ccc(-c3ccc(C(=O)Nc4ccc(I)c(OCCN5CCCC5)c4)cc3)c(C)c2)no1 [TCMDC-139109] the “% Inhibition” value was 57.83%.
For O=C(C=Cc1ccc(Br)cc1)NC1CCC(CN2CCC(c3c[nH]c4ccccc34)CC2)CC1 (stereo not drawn) [TCMDC-139948], the “% Inhibition” value was 31.75%.
COc1c(C2CCN(CCCCNC(=O)c3ccc(-c4ccc(Cl)cc4)c(OCCN(C)C)c3)CC2)ccc2c1CCCC2 [TCMDC-134371] was tested, and the “% Inhibition” value was 101.9%.
With CC(Sc1nc2sccc2c(=O)n1C)C(=O)Nc1ccc2c(c1)OCO2 (stereo not drawn) [TCMDC-125026] the “% Inhibition” value was 100.7%.
With COc1cc2c(cc1OC)CN(c1cc(N)c3cc(OC)c(OC)cc3n1)CC2.CS(=O)(=O)O [TCMDC-131968] the “% Inhibition” value was 54.76%.
In the case of O=C(/C=C/c1ccc(Cl)c(Cl)c1)N1CCC(CN2CCC(c3nc4ccccc4n3CCCO)CC2)CC1 [TCMDC-140312], the “% Inhibition” value is reported as -4.21%.
For COc1cc2ncnc(Nc3ccc(OC(F)(F)c4ccccc4)cc3)c2cc1OC [TCMDC-131925], the “% Inhibition” value was 12%.
For O=C(Nc1cccc(CN2CCCN(Cc3ccc4c(c3)OCO4)CC2)c1)c1ccc(-c2ccccc2)cc1 [TCMDC-134593], the “% Inhibition” value was -55.86%.
For COc1cc2nc(NCCCN3CCCCC3)nc(NCc3ccccc3)c2cc1OC [TCMDC-132012], the “% Inhibition” value was 112.9%.
Cc1[nH]cc(Br)c(=O)c1-c1ccc(Oc2ccccc2)cc1 [TCMDC-136196] was tested, and the “% Inhibition” value was 35.13%.
For Cc1cccc2[nH]c(-c3cccc(-c4ccc(NC(=O)C5CCCO5)cc4)c3)nc12 (stereo not drawn) [TCMDC-136969], the “% Inhibition” value was -0.7596%.
For CN1CC=C(c2csc3ccc(NC(=O)Nc4ccc(-c5ccncc5)c5ccccc45)cc23)CC1 [TCMDC-139225], the “% Inhibition” value was 89.24%.
COc1ccc2nccc([C@@H](O)CN3CCC(NC(=O)C(c4cc5ccccc5o4)N4CCN(c5ccccc5)CC4)CC3)c2c1 (stereo partly drawn) [TCMDC-140989] was tested, and the “% Inhibition” value was 28.59%.
